Among all 370,000 compounds or so, about 3,700 (1%) were called active.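 The calls were made as follows: active = activation above the mean over all tested compounds plus 3 SD (cut at about 0.9% in these data); inactive = the rest.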 The sample as a whole holds a higher share of actives than the screen did.
system: Nuclear hormone receptor DAF-12 (Strongyloides stercoralis); assay: ssDAF-12 driven luciferase reporter activation – cell-based, luminescence, HEK293, GRIP1 co-expression, lit1-tk-luc, primary screen (AID 652126); conditions: HEK293 ssDAF-12/GRIP1 lit1-tk-luc reporter, at 6.8 µM, stronger effect = higher value, % of 3 µM dafachronic acid response;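 also: 0% = DMSO-only wells and 100% = 3 µM delta7-dafachronic acid wells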

| SMILES | activation |
| --- | --- |
| Cc1cccc2c1N(CCOc1ccccc1)C(=O)C2=O | -1.52% (inactive) |
| CN1C(=O)/C(=N/OC(=O)c2ccccc2Br)c2ccccc21 | -1% (inactive) |
| C=CCN(C(=O)[C@@H](CCCC)[C@@H](O)c1ccc(Cl)cc1)c1ccccc1 | -1.08% (inactive) |
| C#CCN([C@H](C(=O)OC)C(C)CC)S(=O)(=O)c1ccccc1Br (stereo not given in full) | -1.85% (inactive) |
| COc1ccnc(C(=O)N2CCC(Oc3cccnc3)CC2)c1 | -1.55% (inactive) |
| O=C(NCCCNC(=O)c1ccccc1Cl)c1cnccn1 | -0.77% (inactive) |
| COc1ccc(C(=O)Nc2ccnn2C2CCN(Cc3ccncc3)CC2)cc1 | -0.78% (inactive) |
| O=C(c1ccccc1)c1ccc(-c2ccccc2C(=O)NC2CCCCN(Cc3ccc(Cl)cc3)C2=O)cc1 (stereo not given) | -0.93% (inactive) |
| CCOC(=O)C1CCN(S(=O)(=O)c2ccc3c(c2)N(C(C)=O)CCO3)CC1 | -1.19% (inactive) |
| O=C(OC12CCCN(C1)/C(=C/c1cccnc1)C2)C1CCCC1 (stereo not given) | -1.43% (inactive) |
| Cc1cc(S(=O)(=O)NCc2ccccn2)c(Cl)cc1Cl | -1.84% (inactive) |
| NC(=O)C1(N2CCCCC2)CCN(C(=O)c2ccc(C#Cc3ccccc3)o2)CC1 | -1.3% (inactive) |
| O=C(CSc1nnc(-c2ccccc2)n1Cc1ccco1)Nc1ccccc1-c1ccccc1 | -1.67% (inactive) |
| CC(c1nnc(SCC(=O)Nc2sccc2C#N)n1-c1ccc(Cl)cc1)N(C)C (stereo not given) | -0.72% (inactive) |
| CC(CCN1CCC(C(O)(c2ccccc2)c2ccccc2)CC1)Oc1ccc([N+](=O)[O-])cc1Cl (stereo not given) | -0.24% (inactive) |
| O=c1c2c(nc3cc(-c4cccc(Cl)c4)[nH]n13)CCCC2 | 1.57% (active) |
| CC(C)(COC(=O)Nc1ccccc1)COC(=O)Nc1ccccc1 | -0.77% (inactive) |
| CN(C)Cc1cn(-c2ccc(-c3noc4c3C(=O)N(CC(=O)N3CCOCC3)CC4)cc2)nn1 | -0.67% (inactive) |
| CSc1ccc(C=Nn2c(-c3ccc(F)cc3)n[nH]c2=S)cc1 | -1.67% (inactive) |
| COc1ccc(/C=N/Nc2ncnc3sc4c(c23)CCCC4)cc1O | -0.66% (inactive) |
| CCCCCN1CCCCC(NC(=O)C(C)CCC)C1=O (stereo not given) | -1.23% (inactive) |
| COC(=O)[C@]12C[C@H](CC(=O)N3CCN(C(=O)C4CC4)CC3)C(=O)N(CCC3=CCCCC3)C1=C[C@H](C(C)C)O[C@@H]2C1CC1 | -1.07% (inactive) |
| CCCCC(=O)N[C@@H]1CC[C@@]23CCCN2C(=O)CCC[C@H]3[C@H]1C | -1.42% (inactive) |

| SMILES | activation |
| --- | --- |
| Cc1nn(-c2ccccc2)c2c1C(c1cccc([N+](=O)[O-])c1)N(c1ccccc1)C(=O)N2 (stereo not given) | -2.08% (inactive) |
| CCC1([N+](=O)[O-])COC(c2ccc(C(C)C)cc2)OC1 (stereo not given) | -0.23% (inactive) |
| CCOc1ccc2c(c1)C(c1ccc(C)cc1)=NNC(c1ccc(C)cc1)=N2 | -0.66% (inactive) |
| Cc1ccc(C2=CCN(C)C(=O)N2c2ccc(Cl)cc2)cc1 | -0.59% (inactive) |
| Fc1ccc2nc(-c3ccccc3)nc(SCc3nnc(-c4ccccc4)o3)c2c1 | 1.48% (active) |
| CCOC(=O)c1ccccc1NC(=O)c1c(N)n(C)c(=O)[nH]c1=O | -0.82% (inactive) |
| C=CCN1[C@@H](Cc2ccccc2)COc2cccc(N3CCSCC3)c2S1(=O)=O | -1.93% (inactive) |
| CC(=O)OC12CCCN(C1)/C(=C/c1ccncc1)C2 (stereo not given) | -1.9% (inactive) |
| CC(OC(=O)c1cc2ccccc2o1)C(=O)Nc1ccc(N2CCOCC2)cc1 (stereo not given) | -1.36% (inactive) |
| O=C1Nc2ccccc2C1=NN=Cc1ccco1 | 0.04% (inactive) |
| O=C(CSc1nnc(-c2c[nH]c3ccccc23)o1)c1ccccc1 | -0.81% (inactive) |
| C=CCN1C(=O)[C@@H](CC(=O)NCCCOCCCC)[C@]2(C(=O)OCC)CCCCC/C=C/12 | -0.98% (inactive) |
| c1ccc(Cc2c(-c3ccco3)nc3c4ccccc4ccn23)cc1 | 3.52% (active) |
| CN(Cc1ccc(F)cc1)C(=O)COc1ccc2ccccc2c1 | -0.45% (inactive) |
| COc1ccc(C2Nc3ccccc3C(=O)N2Cc2cccs2)cc1COc1c(C)cccc1C (stereo not given) | -0.82% (inactive) |
| Cc1nnsc1C(=O)NCc1c(F)cccc1Cl | -0.35% (inactive) |
| Cc1ccc(NC(=O)C2CCCN2C(=O)OCc2ccccc2)cc1C (stereo not given) | -0.56% (inactive) |
| CC(=O)C1(C(=O)Nc2nccs2)CC(c2ccccc2C(F)(F)F)=NO1 (stereo not given) | -1.38% (inactive) |
| CCCCCNC(=O)C(c1ccc(OC)cc1)n1c(=O)c(-c2ccccc2)nc2ccccc21 (stereo not given) | -0.6% (inactive) |
| COc1ccc(-n2c(SCC(=O)Nc3ccc4cn[nH]c4c3)nnc2-c2cccnc2)cc1 | -1.16% (inactive) |
| Cc1ccc(C(=O)N/N=C/c2sc(=O)n(Cc3cccc(C(=O)O)c3)c2Cl)cc1 | 0.05% (inactive) |
| COc1ccc(C2CC=C(C(=O)O)C(c3ccccc3F)N2S(=O)(=O)c2ccc(C)cc2)cc1OC (stereo not given) | 1.37% (active) |
| Fc1ccccc1-c1cc2cc3c(cc2cn1)OCO3 | 0.96% (active) |

| SMILES | activation |
| --- | --- |
| S=C(NN=Cc1ccccn1)Nc1ccccn1 | 1.63% (active) |
| C[C@@H]1ON(C)[C@H]2C[C@H]3c4[nH]c5cccc(-c6ccc7c(c6)OCO7)c5c4CCN3C[C@@H]12 | -0.56% (inactive) |
| Cc1cccc(NC(=O)c2ccc3ccccc3n2)n1 | 1.11% (active) |
| O=S1(=O)c2ccc(Br)cc2OC[C@H](Cc2ccccc2)N1Cc1cn(Cc2ccccc2)nn1 | -1% (inactive) |
| C/C(=N/NC(=O)c1ccc(Br)o1)c1ccc(C)o1 | 1.57% (active) |
| Cc1ccc(NC(=S)NNC(=O)CSc2nnc(SCc3ccccc3Cl)s2)cc1 | -1.2% (inactive) |
| Cc1cc(C)nc(Nc2n[nH]c(-c3ccccc3N)n2)n1 | 1.05% (active) |
| Fc1ccc2cnc(-c3ccccc3)cc2c1 | 0.89% (inactive) |
| COc1ccc(C)cc1S(=O)(=O)NCCc1ccccc1 | -0.72% (inactive) |
| OC(c1ccccc1)c1nc(-c2cnc3ccccc3c2)cs1 (stereo not given) | 1.25% (active) |
| CCCCNC(=O)C[C@H]1C(=O)N(Cc2ccc(OC)cc2)C2=CCCC[C@@]21C(=O)OCC | -0.84% (inactive) |
| COc1ccc(N2CCN(CCNS(=O)(=O)c3ccc(Cl)s3)CC2)cc1 | -0.86% (inactive) |
| C=CCN1C(=O)[C@@H](CC(=O)NCC2CCCCC2)[C@]2(C(=O)OC)CCCCC=C12 | -1.59% (inactive) |
| CCc1nonc1NC(=O)c1oc2ccc(Cl)cc2c1C | -0.87% (inactive) |
| O=C(O/N=C(/c1ccccc1)c1ccncc1)c1ccccc1[N+](=O)[O-] | -0.74% (inactive) |
| Cc1ccc(-n2c(COc3ccccc3)nnc2SCC(=O)Nc2ccc3c(c2)OCCO3)cc1 | -1.43% (inactive) |
| CCOC(=O)c1nn(-c2cccc(C)c2)cc1C(=O)c1ccccc1 | -0.86% (inactive) |
| COC(=O)C1CN(Cc2cn(Cc3ccc(F)cc3)nn2)CCS(=O)(=O)N1Cc1ccc(Cl)cc1 (stereo not given) | -2.03% (inactive) |
| COc1ccc(NC2=CC(=S)NC(C)(C)C2)cc1 | -0.87% (inactive) |
| O=C(CN1CCCc2ccccc21)NCc1ccc(F)cc1 | 1.32% (active) |
| COc1ccccc1OCc1nc2ccccc2s1 | 2.57% (active) |
| COc1ccc(-n2c(SCC(=O)Nc3ccccc3-c3ccccc3)nnc2-c2cccnc2)cc1 | -1.34% (inactive) |
| Cc1cccc(-n2nc3c(c2NC(=O)c2cc4ccccc4o2)CS(=O)(=O)C3)c1 | -0.31% (inactive) |

| SMILES | activation |
| --- | --- |
| CCOC(=O)c1c(NC(=S)SC)sc(C(=O)N2CCc3ccccc3C2)c1C | -0.64% (inactive) |
| CCC(=O)Nc1ccc2nn(-c3ccc(F)cc3)nc2c1 | 1.14% (active) |
| COC(=O)[C@@]12CCCCC=C1N(CCc1ccc(Cl)cc1)C(=O)[C@H]2CC(=O)NCc1ccc(OC)c(OC)c1 | -1.91% (inactive) |
| Cc1cnc(NC(=O)c2ccc(Cl)nc2)s1 | 1.34% (active) |
| O=C(Nc1cc(Cl)cc(Cl)c1)OCCN1CCCC12CCC(c1ccccc1)CC2 (stereo not given) | -1.99% (inactive) |
| COc1cccc(-c2cc3nc(NCCOc4ccccc4Cl)n(C)c(=O)c3s2)c1 | -1.7% (inactive) |
| Cc1c(C(=O)Nc2ccccn2)oc2ccc(Br)cc12 | 1.84% (active) |
| COc1ccc2c(c1)c(C(=O)N/N=C/c1cccs1)c(C)n2C | 1.69% (active) |
| CC(=O)N1CCc2cc(S(=O)(=O)NCCC(=O)N3CCCC3)ccc21 | -0.66% (inactive) |
| Cc1ccc(S(=O)(=O)N2CCOCC2)cc1C(=O)OC1CCCCC1=O (stereo not given) | 1.21% (active) |
| CN(C)S(=O)(=O)c1cccc(C(=O)N/N=C\c2ccco2)c1 | -0.66% (inactive) |
| O=C(Cn1nc(C(F)(F)F)c2c1CCC2)NCc1ccc(F)cc1 | -0.8% (inactive) |
| O=C(Cn1c(-c2ccc(Cl)cc2)noc1=O)N1CCN(c2ccccc2F)CC1 | -0.84% (inactive) |
| Cc1ccccc1NC(=O)Cn1nnc(-c2ccccc2F)n1 | -0.75% (inactive) |
| Nn1c(SCC(=O)Nc2ccc(S(N)(=O)=O)cc2)nnc1-c1n[nH]c2c1CCC2 | -0.68% (inactive) |
| Cn1c(=NC(=O)c2ccco2)sc2cccc(F)c21 | 2.16% (active) |
| COc1ccccc1C(=O)N/C(=C/c1ccc2c(c1)OCO2)C(=O)Nc1cccc(C(=O)O)c1 | -0.63% (inactive) |
| Cc1ccc(-c2nnc(SCC(=O)Nc3ccc(Oc4ccccc4)cc3)n2Cc2ccco2)cc1 | -1.75% (inactive) |
| Cc1cc(C(F)(F)F)c(C#N)c(SCC(=O)NC2CC2)n1 | -1.36% (inactive) |
| CCN(CCCNC(=O)C1CCN(S(=O)(=O)c2cnc[nH]2)CC1)c1ccccc1 | -1.52% (inactive) |
| Cc1cccc(N2CCN(C(=O)C3CCN(S(=O)(=O)c4cnc[nH]4)CC3)CC2)c1C | -0.57% (inactive) |

Source: PubChem BioAssay AID652126 (The Scripps Research Institute Molecular Screening Center, 2013)
